This note sets out measurements from PubChem BioAssay (Tox21).

Activity calls are given as the source filed them. Calls follow the shape of the dose curve; as a rule, active = well fitted curve in the direction sought with a large enough effect in the repeat runs; inconclusive = weak or mixed curves; inactive = flat fitted curve, though single readings scatter.
% is scaled to controls: 0 for no effect and ±100 for the full control effect.

The first experiment in a line: qHTS assay to test for compound auto fluorescence at 535 nm (green) in HepG2 cells (AID 720675). The conditions noted are these: green autofluorescence 485/535 nm, 1 h; series mostly up to 91.3 µM; fluorescence, % of fluorescein control: at the top concentration. Background: Quantitative high-throughput screening tests each substance at several concentrations.
With `O=C1c2ccccc2S(=O)(=O)N1CCCCN1CCN(c2ncccn2)CC1`, the “fluorescence, % of fluorescein control” value was -0.0247% [at 46 µM] (inactive).
On to `CN(C)c1ccc(C(c2ccccc2)c2ccc(N(C)C)cc2)cc1`, for which the “fluorescence, % of fluorescein control” value was -0.0995% (inactive).
The same measure, in the same setting: the same measure for `Cc1oc2c(NC(=O)c3c(Cl)cccc3Cl)cccc2c1C(C)(C)O`: -0.011% (inactive); for `O=S(c1cc(Cl)cc(Cl)c1O)c1cc(Cl)cc(Cl)c1O`: -0.0025% [at 46 µM] (inactive).
On the same count and under the same terms, with `C=CC1CC2C=CC1C2` (configuration not stated) the figure was -0.0375% (inactive).
Consider `ClCCOCCOCCCl`, for which the “fluorescence, % of fluorescein control” value is 0.112% (inactive).
As to `OCc1cc(C(O)CNCCCCCCOCCCCc2ccccc2)ccc1O` (configuration not stated), the Potency entry is “inactive”.
Regarding `CC(C)OC(=O)C(C)N(C(=O)c1ccccc1)c1ccc(F)c(Cl)c1` (configuration not stated), the “fluorescence, % of fluorescein control” value was 0.0341% (inactive).
On to `Nc1cccc([N+](=O)[O-])c1`, for which the “fluorescence, % of fluorescein control” value was -0.0049% (inactive).
As to `CC1(c2ccccc2)OC(C(=O)O)=CC1=O` (configuration not stated), the “fluorescence, % of fluorescein control” value was 0.0479% [at 46 µM] (inactive).
The same measure, in the same setting: the same measure for `O=C(NCCO[N+](=O)[O-])c1cccnc1`: 0.0862% [at 46 µM] (inactive).
The same measure, in the same setting: with `CCCCCC[C@@H](O)C/C=C\CCCCCCCC(=O)OC` the figure was -0.0054% (inactive); with `O=C(O)c1ccco1`, 0.0201% (inactive).
`C=CCOC(=O)CCC1CCCCC1`: the “fluorescence, % of fluorescein control” value is 0.123% (inactive).
For `O=C(O)CNCC(=O)O`, the fluorescence, % of fluorescein control is -0.0488% [at 3.72 µM] (inactive).
In the case of `CNCCCN1c2ccccc2CCc2ccccc21`, the fluorescence, % of fluorescein control was 0.0155% [at 18.6 µM] (inactive).
Take `CC(=O)NO`: the “fluorescence, % of fluorescein control” value is -0.123% [at 46 µM] (inactive).
On to `Nc1ccccc1S(=O)(=O)c1ccccc1`, for which the “fluorescence, % of fluorescein control” value is 0.0588% (inactive).
For the compound `NCc1ccccc1Sc1ccccc1CO`, the “fluorescence, % of fluorescein control” value is -0.0063% [at 46 µM] (inactive).
In the case of `C[N+](C)(C)CCOC(=O)CCC(=O)OCC[N+](C)(C)C`, the “fluorescence, % of fluorescein control” value is -0.118% [at 46 µM] (inactive).
For the compound `NC(=O)C(c1ccccc1)(c1ccccc1)[C@@H]1CCN(CCc2ccc3c(c2)CCO3)C1`, the “fluorescence, % of fluorescein control” value is 0.097% [at 46 µM] (inactive).
On the same count and under the same terms, with `C=C(C)C(=O)OCCOCC` the figure was 0.0036% (inactive).
On the same count and under the same terms, with `Cn1c(=O)cc(Oc2ccc(F)cc2F)c2cnc(NCC(C)(C)O)nc21` the figure was -0.0363% (inactive); with `C/C(=C(\CCOP(=O)(O)O)SC(=O)c1ccccc1)N(C=O)Cc1cnc(C)nc1N`, -0.0371% [at 18.6 µM] (inactive); with `c1ccc(C(O[C@H]2CCCN(CCc3ccc4c(c3)OCO4)C2)c2ccccc2)cc1`, 0.0556% [at 46 µM] (inactive).
The same measure, in the same setting: the same measure for `COc1ccc(C(=O)N2CCN(CC(=O)N3CCOCC3)CC2)cc1`: 0.0199% [at 46 µM] (inactive); for `C/C=C/C(=O)CC`: 0.0122% [at 18.6 µM] (inactive).
`COc1ccc(S(=O)(=O)N2C(=O)[C@@](c3ccccc3OC)(N3C[C@H](O)C[C@H]3C(=O)N(C)C)c3cc(Cl)ccc32)c(OC)c1`: the “fluorescence, % of fluorescein control” value is 0.106% (inactive).
On to `C#CCN(C)CCCOc1ccc(Cl)cc1Cl`, for which the “fluorescence, % of fluorescein control” value was -0.002% [at 46 µM] (inactive).
Same read-out and setting: with `CC(=O)OC[C@H]1O[C@@H](n2ncc(=O)[nH]c2=O)[C@H](OC(C)=O)[C@@H]1OC(C)=O` the figure was -0.0139% [at 46 µM] (inactive).

Another experiment is described as follows: qHTS assay to test for compound auto fluorescence at 460 nm (blue) in HEK293 cells (AID 720678). The conditions noted are these: blue autofluorescence 405/460 nm; series mostly up to 91.3 µM; fluorescence, % of triamterene: at the top concentration. In short, it runs like this:
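HEK293, 2,000 cells/well, 10% dialyzed FBS; attach 4-5 hr 37C; pin compound or DMSO; o/n 37C/5% CO2; fluorescence 405/460 nm; triamterene-equivalent units.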
As for `CC(=O)c1ccc2c(c1)N(CCCN(C)C)c1ccccc1S2`, the fluorescence, % of triamterene was -0.118% [at 18.6 µM] (inactive).
In the case of `O=C1c2ccccc2S(=O)(=O)N1CCCCN1CCN(c2ncccn2)CC1`, the “fluorescence, % of triamterene” value is -0.16% [at 46 µM] (inactive).
On the same count and under the same terms, the same measure for `CN(C)c1ccc(C(c2ccccc2)c2ccc(N(C)C)cc2)cc1`: -0.0123% (inactive); for `Cc1oc2c(NC(=O)c3c(Cl)cccc3Cl)cccc2c1C(C)(C)O`: -0.146% (inactive); for `O=S(c1cc(Cl)cc(Cl)c1O)c1cc(Cl)cc(Cl)c1O`: -0.106% [at 46 µM] (inactive).
On the same count and under the same terms, the same measure for `C=CC1CC2C=CC1C2` (configuration not stated): 0.0237% (inactive); for `ClCCOCCOCCCl`: -0.0996% (inactive).
As for `OCc1cc(C(O)CNCCCCCCOCCCCc2ccccc2)ccc1O` (configuration not stated), the call was inactive.
Consider `CC(C)OC(=O)C(C)N(C(=O)c1ccccc1)c1ccc(F)c(Cl)c1` (configuration not stated), for which the “fluorescence, % of triamterene” value is -0.0069% (inactive).
Turning to `Nc1cccc([N+](=O)[O-])c1`, the “fluorescence, % of triamterene” value was 0.0883% (inactive).
Still for that read-out and setting: with `CC1(c2ccccc2)OC(C(=O)O)=CC1=O` (configuration not stated) the figure was 0.0134% [at 46 µM] (inactive); with `O=C(NCCO[N+](=O)[O-])c1cccnc1`, 0.0783% [at 46 µM] (inactive).
Same read-out and setting: with `O=CC1CC=CCC1` (configuration not stated) the figure was 0.0044% (inactive).
As to `CCCCCC[C@@H](O)C/C=C\CCCCCCCC(=O)OC`, the “fluorescence, % of triamterene” value is -0.0835% (inactive).
With `CCCCC(CC)COC(=O)CCCCCCCCC(=O)OCC(CC)CCCC` (configuration not stated), the “fluorescence, % of triamterene” value is -0.0646% (inactive).
Same read-out and setting: the same measure for `O=C(O)c1ccco1`: 0.0943% (inactive).
For `C=CCOC(=O)CCC1CCCCC1`, the “fluorescence, % of triamterene” value is -0.0221% (inactive).
The same measure, in the same setting: the same measure for `O=C(O)CNCC(=O)O`: -0.267% [at 3.72 µM] (inactive); for `CNCCCN1c2ccccc2CCc2ccccc21`: 0.119% [at 18.6 µM] (inactive); for `CC(=O)NO`: -0.14% [at 46 µM] (inactive).
With `Nc1ccccc1S(=O)(=O)c1ccccc1`, the “fluorescence, % of triamterene” value was 0.0319% (inactive).
Take `NCc1ccccc1Sc1ccccc1CO`: the “fluorescence, % of triamterene” value was -0.0338% [at 46 µM] (inactive).
Same read-out and setting: the same measure for `CCOCC(O)COc1ccc(NC(=O)CC[S+](C)C)cc1` (configuration not stated): -0.118% [at 46 µM] (inactive); for `NCC(=O)CCC(=O)O`: 0.0239% [at 46 µM] (inactive).
In the case of `C[N+](C)(C)CCOC(=O)CCC(=O)OCC[N+](C)(C)C`, the “fluorescence, % of triamterene” value was 0.142% [at 46 µM] (inactive).
On the same count and under the same terms, with `NC(=O)C(c1ccccc1)(c1ccccc1)[C@@H]1CCN(CCc2ccc3c(c2)CCO3)C1` the figure was 0.0433% [at 46 µM] (inactive); with `C=C(C)C(=O)OCCOCC`, -0.0389% (inactive).
Take `Cn1c(=O)cc(Oc2ccc(F)cc2F)c2cnc(NCC(C)(C)O)nc21`: the “fluorescence, % of triamterene” value is 0.316% (inactive).
On the same count and under the same terms, with `C/C(=C(\CCOP(=O)(O)O)SC(=O)c1ccccc1)N(C=O)Cc1cnc(C)nc1N` the figure was -0.0569% [at 18.6 µM] (inactive); with `c1ccc(C(O[C@H]2CCCN(CCc3ccc4c(c3)OCO4)C2)c2ccccc2)cc1`, -0.0155% [at 46 µM] (inactive).
Same read-out and setting: with `COc1ccc(C(=O)N2CCN(CC(=O)N3CCOCC3)CC2)cc1` the figure was -0.0446% [at 46 µM] (inactive).
In the case of `C/C=C/C(=O)CC`, the fluorescence, % of triamterene is -0.166% [at 18.6 µM] (inactive).
As for `COc1ccc(S(=O)(=O)N2C(=O)[C@@](c3ccccc3OC)(N3C[C@H](O)C[C@H]3C(=O)N(C)C)c3cc(Cl)ccc32)c(OC)c1`, the “fluorescence, % of triamterene” value was 0.0521% (inactive).
Still for that read-out and setting: with `C#CCN(C)CCCOc1ccc(Cl)cc1Cl` the figure was 0.0209% [at 46 µM] (inactive).
On the same count and under the same terms, the same measure for `CCCCC(CC)COC(=O)COc1ccc(Cl)cc1Cl` (configuration not stated): -0.404% [at 95.7 µM] (inactive); for `CC(=O)OC[C@H]1O[C@@H](n2ncc(=O)[nH]c2=O)[C@H](OC(C)=O)[C@@H]1OC(C)=O`: 0.0098% [at 46 µM] (inactive); for `COc1cc(C(=O)OCCCN2CCCN(CCCOC(=O)c3cc(OC)c(OC)c(OC)c3)CC2)cc(OC)c1OC`: -0.0053% [at 46 µM] (inactive).
